Assay outcomes as filed in PubChem BioAssay.
Shown are actives, neighbours in structure and some others; about 2.4% of the full set was active somewhere.
POLI inh: DNA polymerase iota (human) inhibition; Pol iota fluorescent replication assay, 10 min; Potency, µM (top dose mostly 115 µM), inactives show at the highest dose activity, negative = inhibition, actives largely listed as inhibitors; 390,000 compounds, 1% hits
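Fluorescent replication assay read twice, at 0 min and 10 min after adding 50 nM (final) substrate. Enzyme (10 nM) and compounds were first incubated 15 min at room temperature; enzyme-free buffer wells were negative controls.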
Pol kappa inh-1: blocks human DNA polymerase kappa activity; 400,000 compounds, 0.53% hits; purified Pol kappa, fluorescent DNA synthesis assay, 10 min; AID 588579; Potency, µM (top dose mostly 107 µM), for the others: at the highest dose activity, negative = inhibition, actives largely listed as inhibitors; note: % is set by controls: 0 for no effect and ±100 for the full control effect
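50 nM final substrate added after 15 min RT preincubation of 10 nM Pol kappa with compound; fluorescence read at 0 and 10 min.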
Pol eta inh-1: blocks human DNA polymerase eta activity. recombinant Pol eta, fluorescent DNA replication assay. Potency, µM (series often up to 114 µM), for the others: at the highest dose activity change, negative = inhibition, most hits filed as inhibitors. 390,000 compounds, 1.2% hits; note: % is set by controls: 0 for no effect and ±100 for the full control effect
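Fluorescent replication assay: 50 nM final substrate added after a 15 min room-temperature compound preincubation with 10 nM enzyme. Signal taken at 0 min and again at 10 min.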
WRN helicase inh-1: inhibitors of human WRN helicase | Q14191 | WRN helicase unwinding, fluorescent forked duplex, kinetic | Potency, µM (titrated, usually from 114 µM), without a hit: top-dose activity change, negative = inhibition, hits mostly inhibitors | 360,000 compounds, 0.46% hits | AID 651768; note: % is set by controls: 0 for no effect and ±100 for the full control effect; nearly all actives have a fitted effect of over 55% in size
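Screening of the MLSMR collection measured strand separation of a quenched forked DNA duplex (100 nM) by 20 nM WRN with 2 mM ATP, all final. Compounds were preincubated with enzyme 15 min at room temperature.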
Pol beta inh: DNA polymerase beta (human) inhibition. P06746. Pol beta primer extension/strand displacement, fluorescence kinetic. Potency, µM (top dose mostly 114 µM), inactives show top-dose activity change, negative = inhibition, hits mostly inhibitors. 340,000 compounds, 1.3% hits; note: % is set by controls: 0 for no effect and ±100 for the full control effect
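Enzyme-only controls used 10 nM Pol beta; buffer lacking enzyme served as negative control. Compound preincubated 15 min, then 50 nM substrate added; 0 and 10 min reads at room temperature.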
FEN1 inh-1: blocks human flap endonuclease 1; P39748; Recombinant FEN1 flap cleavage, fluorescence, 15 min; Potency, µM (titrated, usually from 114 µM), without a hit: at the top dose activity change, negative = inhibition, hits mostly inhibitors; 390,000 compounds, 0.35% hits; AID 588795; note: % is set by controls: 0 for no effect and ±100 for the full control effect; nearly all actives have a fitted effect of over 65% in size
Target sequence (P39748 whole entry, looked up): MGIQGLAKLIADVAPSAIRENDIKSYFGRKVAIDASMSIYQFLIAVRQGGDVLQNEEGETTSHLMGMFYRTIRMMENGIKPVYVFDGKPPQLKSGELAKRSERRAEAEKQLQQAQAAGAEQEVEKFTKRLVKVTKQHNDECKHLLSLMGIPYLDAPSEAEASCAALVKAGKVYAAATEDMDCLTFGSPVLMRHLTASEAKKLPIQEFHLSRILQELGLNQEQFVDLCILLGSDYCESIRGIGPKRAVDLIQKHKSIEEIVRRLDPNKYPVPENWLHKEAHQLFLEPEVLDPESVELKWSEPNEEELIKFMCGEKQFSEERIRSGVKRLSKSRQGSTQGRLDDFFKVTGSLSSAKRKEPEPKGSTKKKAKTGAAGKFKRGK
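Steps: FEN1 (10 nM) dispensed; compound added by pin tool; 15 min at room temperature; substrate added to 50 nM final; reads at 0 min and 15 min; data normalized and fitted (four-parameter Hill).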
TbPGK inh: TbPGK inhibition, hit validation; shares compounds with Pol kappa inh-1; TbPGK coupled GAPDH assay, Kinase-Glo luminescence; Potency, µM (highest dose often 57.5 µM), for inactives: at the top dose activity change, negative = inhibition, actives largely listed as inhibitors; 500 compounds, 79% hits; AID 686980; note: % is set by controls: 0 for no effect and ±100 for the full control effect; nearly all actives have a fitted effect of over 65% in size
Target sequence (P07378 whole entry, looked up): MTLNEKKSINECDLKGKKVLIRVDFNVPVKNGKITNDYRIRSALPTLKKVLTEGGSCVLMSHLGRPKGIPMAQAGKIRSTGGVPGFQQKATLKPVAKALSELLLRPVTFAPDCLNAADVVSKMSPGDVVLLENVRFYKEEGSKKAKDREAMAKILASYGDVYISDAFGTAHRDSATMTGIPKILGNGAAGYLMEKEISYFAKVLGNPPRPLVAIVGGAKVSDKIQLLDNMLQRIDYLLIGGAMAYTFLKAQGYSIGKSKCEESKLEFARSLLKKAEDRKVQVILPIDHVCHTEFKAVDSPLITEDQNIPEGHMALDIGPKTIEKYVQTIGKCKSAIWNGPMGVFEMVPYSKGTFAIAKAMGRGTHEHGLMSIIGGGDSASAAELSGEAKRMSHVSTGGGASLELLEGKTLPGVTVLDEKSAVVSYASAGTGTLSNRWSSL
POLI cherry-pick: Confirm cherry-picked inhibitors of human polymerase iota; 1,500 compounds, 77% hits; Pol iota primer extension, TAMRA/BHQ fluorescence; shares compounds with Pol kappa inh-1; AID 720496; Potency, µM, hits mostly inhibitors
Pol kappa inh-2: Pol kappa (human) inhibition, cherry-pick confirmation. purified Pol-kappa, fluorescent strand-displacement substrate. 920 compounds, 76% hits. shares compounds with Pol eta inh-1. Potency, µM, actives largely listed as inhibitors
Pol eta inh-2: Pol eta (human) inhibition, cherry-pick confirmation | shares compounds with Pol eta inh-1 | Pol eta primer extension, TAMRA/BHQ fluorescence, 10 min | Potency, µM, hits mostly inhibitors | 2,600 compounds, 64% hits
FEN1 inh-2: FEN1 inhibition, cherry-pick retest | Potency, µM, usual class: inhibitors | shares compounds with FEN1 inh-1 | FEN1 flap cleavage, TAMRA/BHQ2 fluorogenic DNA substrate | AID 720498 | 880 compounds, 79% hits; note: nearly all actives have a fitted effect of over 60% in size
WRN helicase inh-2: WRN helicase inhibition, cherry-pick retest; shares compounds with WRN helicase inh-1; WRN helicase DNA unwinding, fluorescence kinetic; Potency, µM (series often up to 57.1 µM), without a hit: top-dose activity, negative = inhibition, hits mostly inhibitors; 610 compounds, 63% hits; AID 720497; note: nearly all actives have a fitted effect of over 65% in size
TO displacement: binds DNA, flagged in WRN inhibitor counterscreen. shares compounds with WRN helicase inh-1. thiazole orange DNA binding displacement, fluorescence. Potency, µM (series often up to 57.1 µM), for inactives: top-dose activity change, negative = inhibition, actives largely listed as inhibitors. 610 compounds, 10% hits;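 note: drop in dye fluorescence marks compound binding to DNA; % is set by controls: 0 for no effect and ±100 for the full control effect; nearly all actives have a fitted effect of over 60% in size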
BLM helicase inh: counter-screen for WRN helicase inhibitors: human BLM helicase inhibition; AID 720503; 610 compounds, 60% hits; Recombinant BLM helicase DNA unwinding, red fluorescence; shares compounds with WRN helicase inh-1; Potency, µM (titrated, usually from 57.1 µM), without a hit: at the top dose activity change, negative = inhibition, hits mostly inhibitors; note: nearly all actives have a fitted effect of over 60% in size
An asterisk follows results filed as active; i = inactive; u = inconclusive; x = not tested or not shown; [ ] = remark or other dose. Calls come from the whole dose curve; as a rule, active = well fitted curve in the direction sought with a large enough effect; inconclusive = small, poorly fitted or top-dose-only effect, or another doubt; inactive = no such curve, though single readings can be large; an effect the other way counts as inactive or inconclusive. Potency is the fitted concentration of half-maximal effect.

SMILES	POLI inh	Pol kappa inh-1	Pol eta inh-1	WRN helicase inh-1	Pol beta inh	FEN1 inh-1	POLI cherry-pick	Pol eta inh-2	WRN helicase inh-2	TO displacement	BLM helicase inh	others
O=C(O)c1ccccc1NS(=O)(=O)c1ccc(NN=Cc2ccccc2F)c([N+](=O)[O-])c1	56.2µM*	u	28.2µM*	79.4µM*	x	u	u	60.1*	24.1µM*	u	21.5µM*	FEN1 inh-2=75.7*
Cc1cc(OCC(=O)Nc2ccc(N3CCN(C(=O)c4ccco4)CC3)cc2)cc(C)c1Cl	u	-3.3%	79.4µM*	u	u	u	53.2*	u	u	-9.6%	5.41µM*
CCCCN1CC[C@H]2C=CC[C@@H](C(=O)NCc3cccnc3)[C@H]2C1=O	18.4%	-8.6%	x	x	x	-4.1%	x	x	x	x	x
Cc1ccc(NC(=O)Cc2ccc(Cl)cc2)cc1S(=O)(=O)N1CCCCCC1	14.2%	-4.2%	u	-12.4%	x	-12.9%	x	x	x	x	x
Cc1ccc(CNC(=O)CCS(=O)(=O)c2ccc(Br)cc2)cc1	15.8µM*	22.4µM*	10µM*	25.1µM*	7.94µM*	-4.0%	37.7*	26.9*	3.83µM*	5.41µM*	2.15µM*	TbPGK inh=6.51µM*
COc1cccc2c1C(=O)c1c(O)c3c(c(O)c1C2=O)CC(O)(C(C)=O)CC3OC1CC(N(C)C)C(O)C(C)O1 (stereo not drawn)	22.4µM*	u	11.2µM*	17.8µM*	x	31.6µM*	10.6*	19*	24.1µM*	240.2%	24.1µM*	Pol kappa inh-2=23.8*;FEN1 inh-2=37.9*
CN(C(=O)CSc1nc2ccc(NC(=O)c3ccco3)cc2s1)c1ccccc1	15.9%	0.6%	-12.2%	x	23.6%	-4.1%	x	x	x	x	x
CC(C)c1ccc(N2C(=O)/C(=C/N(C)C)SC2=S)cc1	7.94µM*	u	u	20µM*	u	31.6µM*	4.23*	3.01*	12.1µM*	-19.9%	13.6µM*	Pol kappa inh-2=29.9*;FEN1 inh-2=30.1*
Cc1nn(CC(=O)NC2CC2)c(=O)c2cc3cc(F)ccc3n12	-3.9%	-8.9%	-7.4%	x	6.1%	18.1%	x	x	x	x	x
COc1ccccc1CNC(=O)C1CCN(S(=O)(=O)c2c(C)noc2/C=C/c2c(C)cc(C)cc2C)CC1	43.8%	-1.9%[60.1 µM]	-27.5%	x	-0.3%	-5.5%	x	x	x	x	x
O=c1c(N2CCN(c3cccc(Cl)c3)CC2)csc2ccccc12	0.8%	-6.4%[60.1 µM]	-4.9%	x	24.8%	-16.5%	x	x	x	x	x
CCC(=O)NC1CCc2cccc(OC)c2C1 (stereo not drawn)	x	-0.3%[19.4 µM]	x	x	x	x	x	x	x	x	x
O=C(COC(=O)c1ccc(O)cc1O)Nc1ncc(Cl)cc1Cl	-8.7%	-16.9%	u	-4.3%[11.6 µM]	x	-4.4%	x	u	x	x	x
COc1ccccc1N(CC(=O)NCc1ccco1)S(=O)(=O)c1ccc(C)cc1	5.62µM*	31.6µM*	10µM*	35.5µM*	11.2µM*	u	21.2*	26.9*	17.1µM*	29.2%	13.6µM*	TbPGK inh=16.3µM*;Pol kappa inh-2=10.6*
C=CCC1=C/C(=C\c2c(N)n3nc(CC(=O)N4CCCC4)sc3nc2=O)C=C(OC)C1=O	18.1%	-7.6%	10.9%	2.4%	8.4%	16.9%	x	x	x	x	x
CC(O)(c1ccccc1)c1nc(-c2ccncc2)cs1 (stereo not drawn)	x	x	x	u	x	x	x	x	u	-26.9%	u
CN(C)c1ccc2nc3c(=O)[nH]c(=O)nc-3n(CC(O)C(O)C(O)CO)c2c1 (stereo not drawn)	28.2µM*	u	u	2.99µM*	25.1µM*	44.7µM*	23.8*	37.9*	21.5µM*	286.7%	21.5µM*	Pol kappa inh-2=u;FEN1 inh-2=33.8*
CC1=NN(c2cccc(C(=O)O)c2)C(=O)/C1=C\C=C\c1ccco1	1.26µM*	7.08µM*	-98.5%	4.74µM*	0.562µM*	22.4µM*	2.38*	1.51*	1.52µM*	-20.7%	0.961µM*	TbPGK inh=2.91µM*;FEN1 inh-2=23.9*
CC1=Nc2ccccc2/C1=C(/C)c1c(C)[nH]c2ccccc12	-2.6%	-20.4%	x	x	x	-13.8%	x	x	x	x	x
Cc1ccc2nc(COc3cccc(NC(=O)COc4ccc(F)cc4)c3)cc(=O)n2c1	-0.9%	-10.8%[60.1 µM]	-3.3%	x	0.4%	-0.8%	x	x	x	x	x
O=C(CCN1C(=O)/C(=C/c2ccco2)SC1=S)Nc1ccc(C(=O)O)c(O)c1	3.98µM*	20µM*	4.47µM*	44.7µM*	u	35.5µM*	29.9*	u	17.1µM*	-28.4%	21.5µM*	Pol kappa inh-2=16.8*;FEN1 inh-2=84.9*
Nc1ccc2nc(-c3cccc(-c4nc5ccc(N)cc5[nH]4)n3)[nH]c2c1	14.1µM*	56.2µM*	20µM*	20µM*	25.1µM*	u	16.8*	19*	5.41µM*	17.1µM*	4.82µM*	Pol kappa inh-2=26.7*;FEN1 inh-2=1.69*
Cc1cc(=O)c2c(o1)C(=O)c1occc1C2=O	6.31µM*	31.6µM*	10µM*	25.1µM*	x	50.1µM*	47.4*	30.1*	24.1µM*	-24.1%	u	Pol kappa inh-2=42.3*;FEN1 inh-2=u
N#C/C(=C\c1ccc(-c2cc(Cl)ccc2Cl)o1)C(=O)Nc1ccccc1C(=O)O	u	u	39.8µM*	x	u	u	75.2*	u	17.1µM*	10.8µM*	3.04µM*	Pol kappa inh-2=10.6*
CN1/C(=C\C=C2/C(=O)Oc3ccccc3C2=O)C(C)(C)c2ccccc21	-10.9%	u	89.1µM*	26.7µM*	44.7µM*	35.5µM*	75.2*	53.6*	15.2µM*	x	i	Pol kappa inh-2=23.8*;FEN1 inh-2=19*
O=C(O)CSc1cc(C(=O)c2ccccc2O)cn2c(=O)c3c4c(sc3nc12)CCCC4	u	44.7µM*	u	44.7µM*	u	u	26.7*	u	9.61µM*	u	3.41µM*	FEN1 inh-2=47.8*
